The record followed here is PubChem BioAssay.

In general, viability refers to a read-out of living cells in per cent, often relative to untreated cells. In general, inhibition refers to the change of the read-out against control, counted positive when it falls.

Assay [1] is described as follows: OD615 S. cerevisiae growth inhibition, permissive medium, pilot counter-assay, permissive growth control for S. cerevisiae lifespan shortening project (AID 705;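 active = growth inhibition above 25% in both replicates, a cutoff set 3 SD above the mean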). The following applies: OD615, 24 h, at 10 µM, stronger effect = higher value.
A short description of assay [2]: Restrictive medium S. cerevisiae growth inhibition, OD615, pilot screen of yeast lifespan reduction project, restrictive growth control (AID 706;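 active = growth inhibition above a set limit, 3 SD over mean compound inhibition, in both replicates, cut at about 43% in these data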;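 also: modified DeaD lifespan yeast strain shifted to restrictive glucose medium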). The conditions noted are these: OD615, 48 h, at 10 µM, stronger effect = higher value.
The nature of assay [3]: viability gain of MRP-1-high H69AR cells under doxorubicin, pilot screen, MRP-1 activator project, CellTiter-Glo, duplicate (AID 807).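 Also: compound pretreatment 18-22 h then 72 h combined with doxorubicin; 0% = doxorubicin alone and 100% = vehicle without doxorubicin.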 The following applies: H69AR viability with doxorubicin, CellTiter-Glo luminescence; at 10 µM; stronger effect = higher value. (In general: In ATP-based viability assays light output follows the ATP content of the culture.)
Assay [4] is described as follows: growth suppression of beta-catenin knockout HCT116, pilot screen, human colon tumor cells (AID 823;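 active = cell viability at or below a set limit in both duplicate runs, the limit being the all-compound median minus 4 SD, cut at about 23% in these data, passing the limit was not always enough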;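 also: 0% = wells killed by 20 µM Hyamine and 100% = untreated DMSO cell wells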). The conditions noted are these: CellTiter-Glo, 60 h, at 10 µM, stronger effect = lower value.
Assay [5] can be described thus: growth suppression of PTEN-deleted HCT116, pilot screen, cell-based, HCT116 clonal line, CellTiter-Glo (AID 824;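 active = viability at or below 27.92% in each of two runs, the all-compound median minus 4 SD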;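 also: 0% = 20 µM Hyamine control and 100% = vehicle cell control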). The conditions noted are these: 60 h, at 10 µM, stronger effect = lower value.
Assay [6] can be described thus: inhibitors of the yeast RAM network, pilot screen, dse1pr::URA3 reporter, 5-FOA selection (AID 869;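 active = inhibition over a set limit, the all-compound mean plus 3 SD, in both replicate runs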;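 also: 0% = DMSO wells with no growth and 100% = 10 µM 1-NA-PP1 with full growth; RAM network block rescues cells from 5-FOA so hits raise OD615 growth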). The conditions noted are these: S. cerevisiae dse1pr::URA3 5-FOA growth, OD615, 2 d, at 10 µM, stronger effect = higher value.
A short description of assay [7]: RAM signaling pathway blockade in yeast – S. cerevisiae, Pdr1DBD-CYC8 efflux-inhibited sensitized strain, primary screen (AID 1298;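 active = RAM network inhibition above 8.4% in each of two replicates, 3 SD over the compound average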;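 also: 0% = DMSO untreated cells without growth and 100% = 10 µM 1-NA-PP1 full growth; higher means more yeast growth rescued from 5-FOA killing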). The following applies: S. cerevisiae cbk1-as DSE1-URA3 strain, 5-FOA growth OD615, 2 d; at 50 µM; stronger effect = higher value.
Assay [8] concerns the target Pantothenate synthetase (Mycobacterium tuberculosis (strain ATCC 25618 / H37Rv)) (UniProt P9WIL5). The assay is described as follows: Recombinant Mtb pantothenate synthetase (PanC) inhibitors, coupled enzyme, confirmatory (AID 375; call rule not given here;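 also: 0% = full reaction with vehicle and 100% = no enzyme background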). The following applies: coupled enzyme assay; at 10 µM, stronger effect = higher value.
The nature of assay [9]: reducers of endogenous Her2 protein level, primary screen, SKBR3 breast tumor cells, AlphaScreen, ATP viability (AID 461;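 active = Her2 level under about 52% in both replicate screens, with viability over 70% of control, limit read from the data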;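 as to Her2 level: lower value means less Her2 protein in the cells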;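 as to viability: percent of carrier control wells set as 100% viability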). The following applies: 18-24 h, measured here: SKBR3 viability, ATP luminescence, at 10 µM. In general terms: In Alpha technology, singlet oxygen from a donor bead excites a nearby acceptor bead.
For assay [10], the target named is Receptor tyrosine-protein kinase erbB-2 (Homo sapiens) (UniProt P04626). The description is as above. The following applies: 18-24 h, at 10 µM, stronger effect = lower value.
Assay [11] in a line: SK-BR-3 cell growth inhibitors, pilot screen, 24 h, human (AID 572;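 active = viability at or below 10% of carrier control in both of two separate runs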;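 also: compound exposure lasted between 18 and 24 h rather than exactly 24 h; 100% = carrier-treated control wells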). The conditions noted are these: SK-BR-3 viability, CellTiter-Glo luminescence, at 10 µM, stronger effect = lower value.
Assay [12] in a line: HUVEC growth inhibition – cell-based, human, primary screen (AID 575;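 active = viability at or below 30% in both replicate assays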;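 also: 100% = median of untreated cell wells with 0.1% DMSO on each plate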). The conditions noted are these: HUVEC proliferation, CellTiter-Glo luminescence, 72 h; at 10 µM; stronger effect = lower value.
Assay [13] can be described thus: growth inhibitors of H69AR lung tumor, primary screen, human, duplicate replicates (AID 580;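 active = viability at or under a set limit in both replicates, limit being median viability minus 3 SD, cut at about 48% in these data, passing the limit was not always enough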;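 also: 100% = mean luminescence of untreated wells and 0% = no signal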). The following applies: H69AR lung tumor cells viability, ATP luminescence, 72 h; at 10 µM; stronger effect = lower value.
Assay [14] can be described thus: reversal of MRP1-mediated doxorubicin resistance, pilot screen, H69AR cells, doxorubicin co-treatment (AID 601;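 active = viability loss from added drug above about 55%, and viability with drug at most 40%, in both replicates, limit read from the data, passing the limit was not always enough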). The conditions noted are these: CellTiter-Glo, 72 h, at 10 µM; for differential viability (reversal): stronger effect = higher value.
A short description of assay [15]: 384-well plate pilot, post-Golgi transport modulator project, inhibition of yeast transport mutant growth (AID 636; in the data active = inhibition above about 31%). The conditions noted are these: absorbance 615 nm, about 18 h, stronger effect = higher value.
The nature of assay [16]: growth suppression of yeast trafficking mutant, preliminary HTS, modulators of trafficking downstream of Golgi apparatus project, 1536-format plate, OD 615 nm (AID 637; in the data active = inhibition above about 30%). The conditions noted are these: yeast transport mutant growth, absorbance 615 nm, 18 h; stronger effect = higher value.
Setting [17] is: H69AR cells + 2 uM doxorubicin, measured here: viability with 2 uM doxorubicin, stronger effect = lower value.
The mark [18] stands for this setting: H69AR cells, compound alone cytotoxicity.

Inconclusive results are not listed. Calls of active or inactive are those of the source.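 The calls were made as follows, unless noted: active = viability increase at or above a cutoff of the median across tested compounds plus 3 SD (cut at about 8.5% in these data, passing the limit was not always enough); inconclusive = some gains above the cutoff, reason not given; inactive = the rest.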

Receptor tyrosine-protein kinase erbB-2 (Homo sapiens), sequence (P04626 whole entry, looked up): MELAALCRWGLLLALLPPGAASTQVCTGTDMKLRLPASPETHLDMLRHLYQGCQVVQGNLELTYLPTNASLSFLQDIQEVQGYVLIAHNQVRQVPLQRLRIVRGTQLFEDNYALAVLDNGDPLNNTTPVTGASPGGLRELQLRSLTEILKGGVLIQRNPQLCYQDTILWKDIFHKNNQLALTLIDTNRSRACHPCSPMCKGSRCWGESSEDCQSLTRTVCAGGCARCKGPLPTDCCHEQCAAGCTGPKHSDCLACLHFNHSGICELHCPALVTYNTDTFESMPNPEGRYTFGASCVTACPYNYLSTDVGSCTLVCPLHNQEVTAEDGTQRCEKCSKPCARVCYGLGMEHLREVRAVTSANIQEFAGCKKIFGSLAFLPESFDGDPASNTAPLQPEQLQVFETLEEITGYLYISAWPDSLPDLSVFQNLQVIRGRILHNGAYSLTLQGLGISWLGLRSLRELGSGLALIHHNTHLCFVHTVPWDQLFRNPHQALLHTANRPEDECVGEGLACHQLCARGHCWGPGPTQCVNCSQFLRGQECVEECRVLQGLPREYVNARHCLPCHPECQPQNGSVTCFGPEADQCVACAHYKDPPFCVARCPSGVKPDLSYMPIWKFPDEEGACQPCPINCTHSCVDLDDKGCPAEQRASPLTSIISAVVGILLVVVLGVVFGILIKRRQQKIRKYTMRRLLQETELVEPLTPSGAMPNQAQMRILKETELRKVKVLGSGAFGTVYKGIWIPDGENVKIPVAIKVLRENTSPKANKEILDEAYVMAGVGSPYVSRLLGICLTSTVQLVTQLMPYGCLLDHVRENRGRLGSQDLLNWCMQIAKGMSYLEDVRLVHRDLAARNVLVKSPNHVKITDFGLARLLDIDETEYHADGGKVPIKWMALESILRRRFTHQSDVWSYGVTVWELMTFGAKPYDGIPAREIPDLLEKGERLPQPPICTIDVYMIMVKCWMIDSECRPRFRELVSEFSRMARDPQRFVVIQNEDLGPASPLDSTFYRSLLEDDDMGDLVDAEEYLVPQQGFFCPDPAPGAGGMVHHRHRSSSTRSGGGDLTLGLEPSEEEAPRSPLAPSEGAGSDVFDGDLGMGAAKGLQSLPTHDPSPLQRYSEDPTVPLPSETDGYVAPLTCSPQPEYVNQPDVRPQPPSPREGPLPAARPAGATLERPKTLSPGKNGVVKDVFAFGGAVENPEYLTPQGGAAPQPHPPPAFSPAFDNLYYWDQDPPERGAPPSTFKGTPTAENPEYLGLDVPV
Pantothenate synthetase (Mycobacterium tuberculosis (strain ATCC 25618 / H37Rv)), sequence (P9WIL5 whole entry, looked up): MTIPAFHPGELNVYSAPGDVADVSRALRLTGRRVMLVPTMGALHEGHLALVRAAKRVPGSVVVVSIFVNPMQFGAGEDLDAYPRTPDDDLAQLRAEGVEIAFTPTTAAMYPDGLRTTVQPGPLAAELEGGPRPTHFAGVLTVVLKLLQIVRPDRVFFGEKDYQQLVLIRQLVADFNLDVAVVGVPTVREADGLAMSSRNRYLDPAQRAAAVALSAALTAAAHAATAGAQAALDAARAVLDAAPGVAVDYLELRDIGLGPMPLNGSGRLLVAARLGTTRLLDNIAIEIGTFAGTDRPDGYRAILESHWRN

As for `COc1ccc2[nH]c(C)c(CCN3CCC(=O)C(C)C3C)c2c1` (configuration not stated), the growth inhibition was -4.37% (inactive) in assay [1] and -10.2% (inactive) in assay [2]. The viability increase in assay [3] is -2.73% (inactive). The viability in [4] is 87.1% (inactive); in assay [5] it was 93.1% (inactive). For the same compound, the inhibition in [6] is 0.27% (inactive). The RAM network inhibition in assay [7] was 3.24% (inactive).
In the case of `CC12CNCC(C)(CNC1)C2O` (configuration not stated), the growth inhibition is 7.96% (inactive) in assay [1] and -2.77% (inactive) in assay [2]. Further, the viability increase in assay [3] was -0.15% (inactive). Also, the viability in [4] was 97.5% (inactive); in assay [5], 99.8% (inactive). Besides, the inhibition in assay [6] is 1.12% (inactive). Moreover, the RAM network inhibition in assay [7] is 2.1% (inactive).
As for `Cc1nc2ccccc2c(=O)n1-c1ccc(F)cc1`, the inhibition is 0% (inactive) in [8], -5.32% (inactive) in assay [15], 1.5% (inactive) in assay [16] and 1.44% (inactive) in assay [6]. In addition, the viability was 104% in [9]; 104% (inactive) in [11]; 93.6% (inactive) in [12]; 96.1% (inactive) in assay [13]; 84.6% in assay [14] (setting [17]); 96.1% in assay [14] (setting [18]). Besides, the viability in assay [4] was 97.7% (inactive); in assay [5], 100% (inactive). For the same compound, the Her2 level in assay [10] was 90% (inactive). Further, the differential viability (reversal) in assay [14] (H69AR cells + 2 uM doxorubicin) was 11.5% (inactive). The growth inhibition was -2.1% (inactive) in [1] and 4.13% (inactive) in assay [2]. Also, in assay [3], the viability increase was -0.87% (inactive). Besides, the RAM network inhibition in assay [7] was 1.29% (inactive).
On to `CCCCP(=O)(O)c1ccccc1`, for which the growth inhibition in assay [1] is -5.46% (inactive); in assay [2] it was -11.7% (inactive). Besides, the viability increase in [3] is -0.51% (inactive). In addition, the viability in assay [4] is 101% (inactive); in assay [5], 95.4% (inactive). Besides, in assay [6], the inhibition was 1.03% (inactive). In assay [7], the RAM network inhibition is 3.03% (inactive).
Turning to `CCCCCCOc1ccc(CN2CCN(C)CC2)cc1`, the inhibition in [8] is 0% (inactive); in assay [15] it was -5.06% (inactive); in assay [16], 3.44% (inactive); in assay [6], -0.45% (inactive). Besides, the viability in assay [9] was 83.5%; in assay [11], 83.5% (inactive); in assay [12], 61.5% (inactive); in assay [13], 77.2% (inactive); in assay [14] (setting [17]) it was 70.5%; in assay [14] (setting [18]) it was 77.2%. Further, the viability in assay [4] was 47.7% (inactive); in assay [5], 49% (inactive). Moreover, the Her2 level in [10] was 87% (inactive). For the same compound, the differential viability (reversal) in assay [14] (H69AR cells + 2 uM doxorubicin) was 6.76% (inactive). Besides, the results for the growth inhibition in assay [1] and in [2] were -13.5% (inactive) and -20.8% (inactive), respectively. For the same compound, the viability increase in assay [3] is -5.38% (inactive). The RAM network inhibition in assay [7] was 0.09% (inactive).
